Reference: PubChem BioAssay (NCATS)
Records with an inconclusive call do not appear. Calls of active or inactive are those of the source. The call rests on the fitted dose curve; in most records, active means well fitted cell-killing curve with a large enough effect; inconclusive means small, poorly fitted or top-dose-only effect, or effect the other way; inactive means flat fitted curve, though single readings scatter.

What follows are compounds tested on CAOV3 (assay: Primary qHTS to identify gynecologic anti-cancer compounds using libraries of approved drugs and bioactive compounds (AID 1345084; further: nearly all actives have a fitted effect of over 55% in size)). Details: Gynecologic cancer cell panel viability, ATPlite luminescence, 48 h; series mostly up to 57.5 µM; activity change, negative = cytotoxicity: at the top concentration.
Description: National Center for Advancing Translational Sciences [NCATS] Assay Overview: Chemotherapeutic drug responses vary from cancer to cancer and from patient to patient. These variations could be caused by a number of factors including patient genomic background, tumor mutations, tumor heterogeneity, and aspects of drug treatment. Chemotherapeutic drug resistance is also a common issue and can lead to ineffective treatment and patient death. Here we have profiled the cell killing effects of thousands of compounds to characterize the responses in three gynecological cancers, identify cancer-selective compounds, and understand the diversity of responses to these compounds from pan-cancer suppressors to single cell line selective compounds. In this assay, we screened a 7,914 compound drug library that included approved drug and bioactive compounds in six ovarian, three cervical, and […] placental cancer cell lines using the ATPlite assay for cell viability. […] The cervical cancer cell lines included HeLa, Ca Ski, and C-33 A. The placental cancer cell lines included JEG-3. HEK 293T cells were used as the control cell line to determine the selectivity index. ATPlite is a luminescence based assay reliant on the conversion of a luciferase substrate to light in the presence of ATP. As a cytotoxic compound will suppress growth and decrease the number of cells, the concentration of ATP will decrease, and less light signal will be detected in the well.
Assay Protocol Summary: 1,000 cells in 4 uL of media were dispensed into white, solid bottom 1536-well plates using a Multidrop Combi (Thermo Scientific). The Assay plates were incubated for 16 hours at 37 C with 5% CO2 in assay plates, followed by the addition of 23 nL of DMSO or drug dissolved in DMSO. Each compound was assayed in five concentrations (0.092, 0.46, 2.3, 11.5, and 57.5 uM), using the automated Wako 1536 Pin Tool workstation and incubated at 37 C with 5% CO2 48 hours. 4 uL of ATPlite, the ATP monitoring reagent, was then added to the each well of the assay plates using the Multidrop Combi reagent dispenser followed by incubation for 15 minutes at room temperature. The resulting luminescence was measured using the ViewLux plate reader.
On the % scale 0 is the no-effect control and ±100 the full control effect; potency means the concentration at half of the fitted maximal effect.

SMILES	activity change, negative = cytotoxicity	Potency
NC(=O)c1ccc(N(C(N)=O)c2c(F)cccc2F)nc1-c1ccc(F)cc1F	4.19% (inactive)	–
O=C(CO)N1CCC(c2[nH]nc(-c3ccc(Cl)cc3)c2-c2ccncn2)CC1	28.2% (inactive)	–
COc1nc(C)cnc1NS(=O)(=O)c1cccnc1-c1ccc(-c2nnco2)cc1	13.9% (inactive)	–
CNC(=O)c1cc(Oc2ccc(NC(=O)Nc3ccc(Cl)c(C(F)(F)F)c3)c(F)c2)ccn1	-3.04% (inactive)	–
c1ccc(-c2oc3ncnc(NC[C@@H]4CCCO4)c3c2-c2ccccc2)cc1	-1.51% (inactive)	–
Cc1nc(C(=O)NCC(=O)O)c(O)c2ccc(Oc3ccccc3)cc12	-1.62% (inactive)	–
Cc1ccccc1-n1c(Cn2nc(-c3cccc(O)c3)c3c(N)ncnc32)nc2cccc(C)c2c1=O	-14.5% (inactive)	–
CC1=C(C(=O)Nc2cc3cn[nH]c3cc2F)C(c2ccc(C(F)(F)F)cc2)CC(=O)N1 (stereo not given)	18.6% (inactive)	–
COc1ccc(-c2cc3nccn3c(Nc3ncccc3C(N)=O)n2)cc1OC	-27% (inactive)	–
CCNC(=O)c1noc(-c2cc(C(C)C)c(O)cc2O)c1-c1ccc(CN2CCOCC2)cc1	-39.5% (inactive)	–
CC1CCN(c2cc(N3CCN(C)CC3)ccc2NC(=O)c2cc(C#N)c[nH]2)CC1	12.3% (inactive)	–
CS(=O)(=O)c1ccc(C2=C(c3ccccc3)C(=O)OC2)cc1	15.2% (inactive)	–
CCN1C[C@H](C)n2c(c(O)c3c(=O)n(Cc4ccc(F)c(Cl)c4)nc(C(=O)NC)c32)C1=O	14.2% (inactive)	–
Nc1ccc(-c2ccc3ncc4ccc(=O)n(-c5cccc(C(F)(F)F)c5)c4c3c2)cn1	–	0.631 µM (active)
CN(C)CCOc1cc(-c2cn[nH]c2)ccc1NC(=O)C1COc2ccccc2O1 (stereo not given)	0% (inactive)	–
Cc1ccccc1C(C(=O)NC1CCCCC1)N(C(=O)CNc1ccc(C#N)cc1)c1cccc(F)c1 (stereo not given)	22.6% (inactive)	–
COc1ccnc(CS(=O)c2nc3ccc(OC(F)F)cc3[nH]2)c1OC (stereo not given)	-16.5% (inactive)	–
O[C@@H](COc1cccc2ncccc12)CN1CCN(C2c3ccccc3[C@@H]3[C@H](c4ccccc42)C3(F)F)CC1 (stereo not given in full)	8.36% (inactive)	–
COc1ccc(Cn2ccc3ccc(C(=O)NO)cc32)cc1	-12.3% (inactive)	–
Cc1nc2c([nH]1)CCN(C(=O)c1ccc(NC(=O)c3ccccc3-c3ccccc3)cc1)c1ccccc1-2	16.4% (inactive)	–

SMILES	activity change, negative = cytotoxicity	Potency
O=S(=O)(O)c1ccc2cc(N=Nc3cc(S(=O)(=O)O)c4cccnc4c3O)ccc2c1	0.111% (inactive)	–
C[C@@]1(c2cc(-c3cncnc3)c(F)cc2F)CCSC(N)=N1	17% [at 25.3 µM] (inactive)	–
CCCCn1c(=O)n(Cc2ccccc2F)c(=O)c2[nH]c(Cc3ccc(NC(C)=O)cc3)nc21	-0.523% (inactive)	–
Nc1[nH]nc2nnc(-c3c(-c4ccccc4)nn4ccccc34)cc12	-4.92% (inactive)	–
Cc1c(C(=O)Nc2ccc(N3C[C@@H](C)O[C@@H](C)C3)nc2)cccc1-c1ccc(OC(F)(F)F)cc1	6.91% (inactive)	–
COc1ccc(CCC(=O)Nc2nc3ccc(Cl)cc3s2)cc1OC	8.41% (inactive)	–
CCn1c(-c2nonc2N)nc2cncc(CNC3CCNCC3)c21	-16.5% (inactive)	–
COc1cc(Nc2nc3ccccc3nc2NS(=O)(=O)c2ccc(NC(=O)c3ccc(C)c(OC)c3)cc2)cc(OC)c1	0.413% (inactive)	–
CN[C@@H](C)[C@H]1[C@H](O)C[C@@]2(C)[C@@H]3CC[C@H]4C(C)(C)[C@@H](NC)CC[C@@]45C[C@@]35CC[C@]12C	7.65% [at 11.6 µM] (inactive)	–
O=C(CCCN1CCN(c2ccc(F)cc2)CC1)NC1c2ccccc2CSc2ccccc21 (stereo not given)	-5.04% (inactive)	–
O=C(O)CCNc1cc(N2CCc3ccccc3CC2)nc(-c2ccccn2)n1	26.6% (inactive)	–
COc1nccc(-c2c(-c3ccc(F)cc3)ncn2C2CCNCC2)n1	10.2% (inactive)	–
COC(=O)N1CCN(Cc2cccc(NC(=O)Nc3ccc(C)nc3)c2F)CC1	-23.8% (inactive)	–
CCCCC(F)(F)[C@@]1(O)CC[C@H]2[C@H](CC(=O)[C@@H]2CCCCCCC(=O)O)O1	1.43% (inactive)	–
CN1C(=O)C(Cc2c[nH]c3ccccc23)NC1=S (stereo not given)	5.55% [at 25.3 µM] (inactive)	–
CN(C)c1nc(Cc2ccc(NC(=O)c3ccc(C(F)(F)F)cc3)cc2)nc(N(C)C)c1CC(=O)O	0.17% (inactive)	–
CC(C)(C)c1nc(-c2cccc(NS(=O)(=O)c3c(F)cccc3F)c2F)c(-c2ccnc(N)n2)s1	31.2% (inactive)	–
COc1ccc(-c2ccc3ncc4c(c3c2)n(-c2ccc(N3CCNCC3)c(C(F)(F)F)c2)c(=O)n4C)cn1	–	2.51 µM (active)
Fc1ccc(CNc2ncnc3ccc(F)cc23)cc1	0.471% (inactive)	–
CN1CCc2c(n(Cc3ccc(C(=O)NO)cc3)c3ccccc23)C1	-2.04% (inactive)	–
